Most compounds without a hit are left out; they make up all but 3.1% or so of the library.
Tau ThT inhib = qHTS for Inhibitors of Tau Fibril Formation, Thioflavin T Binding | Potency, µM (titrated, usually from 57.4 µM), without a hit: at the highest dose activity, negative = inhibition, usual class: inhibitors | actives 2.1% (n = 270,000) | Microtubule-associated protein tau (Homo sapiens), P10636 | recombinant tau K18 P301L, heparin-induced fibrillization, ThT fluorescence; note: nearly all actives have a fitted effect of over 55% in size
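K18 P301L tau (15 uM + 0.24 uM Alexa 594-tagged), heparin 20 uM, NaOAc pH 7, 6 h 37 C; ThT 30 uM, 1 h RT, ex 450/em 510 nm.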
Tau fluor counter = Counterscreen qHTS for Inhibitors of Tau Fibril Formation, Fluorescence Polarization | actives 0.93% (n = 280,000) | tau K18 P301L (four-repeat tau fragment) Alexa594 fluorescence, heparin fibrillization | Potency, µM (top dose mostly 57.7 µM), for inactives: at the top dose activity change, negative = decrease; note: nearly all actives have a fitted effect of over 55% in size
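Human K18 P301L tau (15 uM unlabeled plus 0.24 uM Alexa 594-labeled, final) in 100 mM sodium acetate pH 7 was mixed with compound and 20 uM heparin and incubated 6 hr at 37 C.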
TRb SRC2 PPI = qHTS for Inhibitors of the Interaction of Thyroid Hormone Receptor and Steroid Receptor Coregulator 2; AID 1469, 2008; Thyroid hormone receptor beta (Homo sapiens), P10828; Potency, µM (series often up to 106 µM), for the others: top-dose activity change, negative = inhibition, actives largely listed as inhibitors; TRbeta-SRC2 peptide binding, fluorescence polarization; receptor liganded with 1 µM T3; actives 0.065% (n = 280,000);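 note: plate controls were bound peptide for no effect and peptide without receptor for full effect; nearly all actives have a fitted effect of over 50% in size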
Target sequence (P10828 whole entry, looked up): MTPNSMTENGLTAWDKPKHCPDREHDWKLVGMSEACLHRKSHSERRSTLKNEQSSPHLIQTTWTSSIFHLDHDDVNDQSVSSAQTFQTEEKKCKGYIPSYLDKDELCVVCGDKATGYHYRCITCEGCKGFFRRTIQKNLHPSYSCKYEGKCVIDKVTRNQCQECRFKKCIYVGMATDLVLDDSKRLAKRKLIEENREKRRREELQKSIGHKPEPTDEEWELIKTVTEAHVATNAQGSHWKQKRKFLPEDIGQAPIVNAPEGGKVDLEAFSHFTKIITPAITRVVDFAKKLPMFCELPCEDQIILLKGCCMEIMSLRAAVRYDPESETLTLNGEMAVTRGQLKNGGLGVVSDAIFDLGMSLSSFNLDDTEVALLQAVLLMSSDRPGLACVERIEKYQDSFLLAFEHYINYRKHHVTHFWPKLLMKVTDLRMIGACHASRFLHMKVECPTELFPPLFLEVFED
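Polarization signal, normalized between peptide-alone and full complex controls, measured compound effects on T3-liganded human TRb LBD (0.6 uM) binding 20 nM Texas Red SRC2 peptide after 5 hr.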
Tau fibril FP = qHTS for Inhibitors of Tau Fibril Formation, Fluorescence Polarization; AID 1468, 2008; actives 0.39% (n = 280,000); K18 P301L tau heparin fibrillization, Alexa594 FP, 6 h; Microtubule-associated protein tau (Homo sapiens), P10636; Potency, µM (top dose mostly 57.7 µM), for the others: at the highest dose activity, negative = inhibition, usual class: inhibitors; note: nearly all actives have a fitted effect of over 55% in size
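Recombinant K18 P301L […], labeled with Alexa 594 at 0.24 uM over 15 uM unlabeled; heparin inducer 20 uM final; 37 C, 6 hr; FP endpoint.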
TR SRC2 fluor cs = Total Fluorescence Counterscreen for Inhibitors of the Interaction of Thyroid Hormone Receptor and Steroid Receptor Coregulator 2. TRb/SRC2 Texas Red total fluorescence interference. Potency, µM (top dose mostly 106 µM), for the others: at the top dose fluorescence change, negative = quenching. actives 0.29% (n = 280,000); active = well fitted curve in either direction with a large enough effect; inconclusive = small, poorly fitted or top-dose-only effect
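Human TRb ligand-binding domain at 0.6 uM with 20 nM Texas Red SRC2 peptide in Tris buffer containing 1 uM T3 and 5% DMSO, incubated with compound 5 h at ambient temperature. Total fluorescence (555/632 nm) calculated as parallel + 2 × perpendicular.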
Numbers without * were called inactive; ? = inconclusive; / = no result shown; [ ] = another dose, or the depositor's remark. Unless noted, calls come from the whole dose curve; as a rule, active = well fitted curve in the direction sought with a large enough effect; inconclusive = small, poorly fitted or top-dose-only effect, or another doubt; inactive = no such curve, though single readings can be large; an effect the other way counts as inactive or inconclusive. Unless noted, % is set by controls: 0 for no effect and ±100 for the full control effect; potency is the fitted concentration of half-maximal effect.

SMILES	Tau ThT inhib	Tau fluor counter	TRb SRC2 PPI	Tau fibril FP	TR SRC2 fluor cs
CCOC(=O)c1ccc(NC(=O)Cn2cc(C(=O)c3cccs3)c3ccccc32)cc1	-11%	?	2%	16µM*	1%
C/C(=N\NC(=O)CC#N)c1cc2ccccc2oc1=O	-3%	-7%	9%	-5%	-3%
CCOC(=O)N1CCC(Nc2c(Nc3cccc(CC)c3)c(=O)c2=O)CC1	?	14µM*[quencher]	-26%	?	0%
Nc1n[nH]c(N)c1N=Nc1ccc2c(c1)OCO2	14µM*	-30%	4%	1%	-7%
COc1ccc(C(=O)COC(=O)c2cccc(NC(=O)c3ccc(OC)c(OC)c3)c2)cc1	-1%	?	7%	?	-1%
COc1ccc(-n2c(C)cc(/C=C3/SC(=S)N(C)C3=O)c2C)cc1	?	-24%	-1%	-7%	-1%
Cc1c(/C=N/NC(=O)c2ccc(O)cc2)c2ccccn2c1C(=O)c1ccc(F)cc1	?	16µM*[quencher]	6%	?	-1%
COC(=O)c1ccc(NC(=O)NCCn2nnc3cc(S(=O)(=O)N(C)C)ccc32)cc1	-1%	0%	-5%	9%	-1%
O=C(CO/N=C/c1cccc([N+](=O)[O-])c1)Nc1ccc2ccccc2c1	?	13µM*[quencher]	-3%	-6%	1%
Nc1nn2c(C(F)(F)F)cc(=O)[nH]c2c1N=Nc1cccc(F)c1	7.9µM*	?	9%	-15%	?
Cc1cccc(NC(=S)N/N=C/c2c[nH]c3ccccc23)c1	16µM*	8.9µM*[quencher]	-2%	?	-5%
COc1cc(/C=C2/C(=O)c3cccc([N+](=O)[O-])c3C2=O)c(Br)cc1O	13µM*	?	-6%	?	-20%
Cc1ccc(S(=O)(=O)N/N=C/c2cccn2-c2ccc(Cl)cc2)cc1	?	?	-2%	?	3%
Brc1ccc(/C=N/Nc2ccccc2)cc1	?	20µM*[quencher]	-6%	11%	-2%
CCOc1ccccc1Nc1ncnc2c1c(-c1ccccc1)cn2-c1ccc(OC)cc1	-12%	-13%	6%	-11%	0%
O=C1OCCN1C(=O)[C@H]1[C@H](c2ccc(Cl)cc2)C(c2cccc(Cl)c2)=NN1c1ccccc1	-11%	?	2%	-12%	-2%
Cc1ccc(C(=O)OCC(=O)c2c[nH]c3ccccc23)cc1	1%	-6%	-3%	4%	0%
Cc1ccc(NCC(=O)N/N=C/c2ccncc2)cc1	7%	6%	-4%	1%	-3%
S=C(S)NCCNC(=S)S	/	/	-4%[201 µM]	/	?
N#CC1=C2SCN(Cc3ccco3)CN2C(=O)CC1c1cccc2ccccc12 (stereo unspecified)	18µM*	-18%	-3%	?	2%
NC(=O)C1c2ccccc2CCc2ccccc21	/	/	7%	/	-2%
CCCOC(=O)c1cccc(Nc2nc(CCC)cc(=O)[nH]2)c1	-6%	?	-7%	22µM*	?
Cc1[nH]n(-c2ncc(-c3ccc(Cl)cc3)s2)c(=O)c1C(c1ccc(Cl)cc1)C(C#N)C#N (stereo unspecified)	11µM*	?	4%	40µM*	-22%
Cc1cc(C)cc(NC(=O)C2CCCN2S(=O)(=O)c2ccc3c(c2)CCCC(=O)N3)c1 (stereo unspecified)	0%	-4%	-1%	-3%	0%
CCCCCCCCCCCCCc1ccccc1	/	/	-3%[201 µM]	/	-1%[201 µM]
COc1ccc(OC)c(CCNC(=O)c2cc3cccc4c3n2CC(C)S4)c1 (stereo unspecified)	-9%	?	4%	-6%	-2%
